Source: PubChem BioAssay
An excerpt weighted towards active compounds, which were near 19% of everything screened.
TDP1 cell noCPT: qHTS for Inhibitors of human tyrosyl-DNA phosphodiesterase 1 (TDP1): qHTS in cells in absence of CPT | DT40 Tdp1-/- hTDP1 cells, no CPT, ATP luminescence, 48 h | Potency, µM (highest dose often 46.2 µM), for inactives: top-dose activity change, negative = growth inhibition, actives largely listed as inhibitors | 420,000 compounds, 15% hits; also: potency is read from the fitted curve at half-maximal effect; % is scaled to controls: 0 for no effect and ±100 for the full control effect; nearly all actives have a fitted effect of over 55% in size
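Compound effects on proliferation are scored in DT40 Tdp1-/-;hTDP1 cells in the absence of CPT. ATP levels (CellTiter-Glo luminescence) are recorded after a ≥48 hr, 37 °C incubation.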
MCF10A rerep: induces DNA re-replication in MCF 10a normal breast cells; AID 624296; MCF 10A DNA re-replication, Hoechst nuclear intensity, 48 h; Potency, µM (doses to about 46.1 µM), for the others: top-dose activity, positive = re-replication, hits mostly activators; 350,000 compounds, 2.9% hits; also: potency is read from the fitted curve at half-maximal effect; % of control where 0% means no effect; nearly all actives have a fitted effect of over 50% in size
Chronic BCR inh: inhibitors of chronic active B-cell receptor signaling. 340,000 compounds, 0.05% hits. Potency, µM (highest dose often 46.1 µM), inactives show at the top dose activity change, negative = inhibition, most hits filed as inhibitors. AID 493014. ABC-DLBCL IkBa-CBG/CBR reporter, luminescence ratio, 4 h; active = well fitted inhibition curve with a large enough effect in the signal ratio, with a control signal flat, not every such curve was filed as active; inconclusive = small, poorly fitted or top-dose-only effect, or effect the other way, or a change in a side signal; the % refers to the signal ratio;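 also: potency is read from the fitted curve at half-maximal effect; plate controls were basal doxycycline-induced cells for no effect and cells given 10 µM MG132 for full effect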
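Compounds up to 46 uM were incubated four hours with TMD8 cells whose green CBG68 luciferase is fused to IkappaBalpha; red CBR luminescence normalised the signal, and concentration-effect curves were fitted to fusion, red and ratio data.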
IL1B secr inh: inhibitors of inflammasome signaling (IL-1 beta secretion) | AID 743279 | THP-1 LPS/ATP IL-1B secretion, AlphaLISA, 16 h; active compounds read low | 360,000 compounds, 4.7% hits | activity change, % at 57.5 µM; in the data active = activity change below about -50%; inconclusive = mostly about -30% to -49%; also: % is scaled to controls: 0 for no effect and ±100 for the full control effect
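Secreted IL-1B measured by AlphaLISA bead assay after 16 h compound exposure of THP-1 cells; compounds (final up to 57.5 uM) added 1 h before LPS (250 ng/mL) and ATP (1.25 mM) stimulation; lower signal means less secretion.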
TDP1 cell CPT: DT40-hTDP1 cell growth loss with CPT. chicken DT40 Tdp1-/-;hTDP1 cells + 20 nM CPT, ATP luminescence, 48 h. Potency, µM (titrated, usually from 46.2 µM), without a hit: at the highest dose activity change, negative = growth inhibition, usual class: inhibitors. 420,000 compounds, 12% hits; also: potency is read from the fitted curve at half-maximal effect; % is scaled to controls: 0 for no effect and ±100 for the full control effect; nearly all actives have a fitted effect of over 55% in size
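Chicken DT40 Tdp1-/- cells complemented with human TDP1, 400 cells/well, exposed to compounds plus 20 nM camptothecin for at least 48 h at 37 C; viability read as ATP content by CellTiter-Glo luminescence.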
SW480 rereplic: inducers of DNA re-replication in SW480 colon cancer cells. Potency, µM (series often up to 46.1 µM), for the others: top-dose re-replication activation, usual class: activators. AID 624297. SW480 DNA re-replication, Hoechst DNA content imaging, 48 h. 340,000 compounds, 1.8% hits; also: potency is read from the fitted curve at half-maximal effect; % of control where 0% means no effect; nearly all actives have a fitted effect of over 55% in size
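Image-based DNA-content assay: after two days of treatment, nuclei were labelled with the DNA dye Hoechst and imaged, and hits were compounds raising the count of nuclei showing high fluorescence intensity.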
* hit, by the source's call; ? = inconclusive; nt = no result given; [ ] = dose if it differs, or a comment. Unless noted, calls follow the shape of the dose curve; as a rule, active = well fitted curve in the direction sought with a large enough effect; inconclusive = small, poorly fitted or top-dose-only effect, or another doubt; inactive = no such curve, though single readings can be large; an effect the other way counts as inactive or inconclusive.

SMILES	TDP1 cell noCPT	MCF10A rerep	Chronic BCR inh	IL1B secr inh	TDP1 cell CPT	SW480 rereplic
CC(=O)c1ccc(N2CCN(c3ncnc4c3c(-c3ccccc3)cn4-c3cccc(C)c3)CC2)cc1	-20%	nt	-3%	nt	-14%	nt
COc1cc2cnc(-c3ccccc3)c(-c3ccc(C(F)(F)F)cc3)c2cc1OC	?	?	-1%	20	?	-7%
c1ccc(Nc2nc(N3CCOCC3)nc(N3CCOCC3)n2)cc1	16µM*	?	?	nt	16µM*	18%
COc1ccc(-n2nnnc2C(c2cccc(OC)c2OC)N2CCN(C/C=C/c3ccccc3)CC2)cc1 (configuration not stated)	18µM*	nt	nt	?	23µM*	nt
CCc1nnc(NC(=O)CN2CCCC(C)C2)s1 (configuration not stated)	0%	-4%	3%	13	-2%	-6%
CCOC(=O)[C@@H]1[C@H]2COc3ccccc3[C@@H]2N2C(=O)N(c3ccc(C(F)(F)F)cc3)C(=O)[C@@]12C	23µM*	-2%	1%	1	13µM*	2%
CC1(c2nc3ccccc3[nH]2)CCC(=O)N1C1CC1 (configuration not stated)	16%	nt	nt	34	7%	nt
CCOc1ccc(OCCNC(=O)C(NC(=O)c2c(F)cccc2F)C(C)C)cc1 (configuration not stated)	9%	-1%	0%	6	-13%	4%
Cc1ccc2[nH]c(C(=O)N3CCc4c(cnc(C)c4CNC(=O)c4ccccc4F)C3)cc2c1	-17%	nt	nt	nt	19%[9.04 µM]	nt
COc1ccc(Cl)cc1NC(=O)Cn1ncc2c3ccccc3n(Cc3ccccc3)c2c1=O	15µM*	nt	nt	nt	?	nt
NS(=O)(=O)c1ccc(NC(=O)CCC(=O)c2ccc(Cl)s2)cc1	-2%	-6%	?	10	-9%	-5%
O=C(Nc1nnc(-c2ccccc2)s1)C1CCCN(C(=O)c2ccoc2)C1 (configuration not stated)	-25%	nt	nt	nt	?	nt
CCOC(=O)C1(Cc2ccccc2)CCCN(C(=O)COc2ccccc2OC)C1 (configuration not stated)	13µM*	nt	nt	-7	23µM*	nt
Cc1ccc(C)n1-c1nnc(N2CCCC(C(=O)NCc3ccc(F)cc3)C2)s1 (configuration not stated)	8.2µM*	nt	nt	nt	18µM*	nt
COc1c(C(CC(C)C)OC(C)=O)ccc2c1C(=O)OCc1cc(C)cc(O)c1O2 (configuration not stated)	12µM*	?	-2%	-24	9.2µM*	-1%
Fc1ccccc1OCCSc1nnnn1-c1ccccc1	-5%	-2%	?	-2	-28%	3%
COc1ccccc1-n1cc(CN2CCOc3ccc(CN4C[C@@H](C)O[C@@H](C)C4)cc3C2)cn1	?	nt	nt	nt	-11%[9.04 µM]	nt
Cc1ccc(OCc2cc(C(=O)NCC3COCCO3)no2)cc1C (configuration not stated)	?	?	?	30	?	?
O=C(NCc1ccco1)C1CC(c2c(Cl)cccc2Cl)=NO1 (configuration not stated)	16µM*	?	-8%	10	?	?
CC(=O)N1CCc2c(sc3c2c(=O)n(CCc2ccccc2)c(=O)n3Cc2ccc(F)cc2)C1	8.2µM*	nt	nt	nt	18µM*	nt
COc1ccc(-c2cc(-c3ccccc3)nc(Cl)n2)cc1OC	?	23µM*	?	-5	30%	?
CCCCn1c(SCC(=O)NCc2ccco2)nc2ccc(N3CCOCC3)cc2c1=O	?	?	?	22	?	1%
COc1ccccc1CNC(=O)c1ccc2nc(-c3ccccc3)c(-c3ccccc3)nc2c1	18µM*	nt	0%	nt	?	nt
COCCNS(=O)(=O)c1ccc2c3c(cccc13)C(=O)N2C	-21%	-4%	?	-9	-10%	2%
CC(C)(C)S(=O)(=O)N1Cc2cc(CO)cc(CCO)c2[C@@H]1CCO	-2%	2%	nt	21	7%	1%
SMILES	TDP1 cell noCPT	MCF10A rerep	Chronic BCR inh	IL1B secr inh	TDP1 cell CPT	SW480 rereplic
CCCN(CCC)CC(O)Cn1cc(/C=C/C(=O)c2cccs2)c2ccccc21 (configuration not stated)	?	?	?	-104*	18µM*	16µM*
COCCCn1c(SCc2ccc(OC)cc2)nc2cc(OC)c(OC)cc2c1=N	?	8%	-8%	42	-30%	-21%
Cc1c(C(=O)N/N=C/c2ccc(N(C)C)cc2)[nH]c2ccc(Cl)cc12	5.8µM*	15%	?	52	5.8µM*	?
CCCNc1ncnc2c1cnn2C1CCCCO1 (configuration not stated)	-14%	-2%	nt	-7	2%	1%
N#Cc1ccc(C23CC4(C2)[C@H](CN(CC2CCCCC2)[C@@H]4c2ccccc2)C3c2ccc(Cl)nc2)cc1 (some centres not stated)	15µM*	0%	5%	3	13µM*	2%
Cc1onc(-c2c(F)cccc2Cl)c1C(=O)N1CCCc2ccccc21	18µM*	?	3%	17	?	?
Cc1sc2ncnc(N3CCC(C(=O)Nc4nnc(CC(C)C)s4)CC3)c2c1C	23µM*	8%	-13%	15	?	-20%
CNCc1cc(Br)c(OCC(=O)Nc2ccccc2OC)c(OC)c1	?	?	1%	-62*	-3%	?
COc1ccc(C(=O)Nc2ccc(Cl)cc2C(=O)NCc2ccco2)cc1OC	?	?	8%	-58*	?	-2%
